# Source: PMC4336329 (PLoS ONE, 2015)
# The campaign covered roughly 310,000 compounds. About 14,000 (4.5%) showed an effect of 50% or more. Effects have a minus sign here. Shown is part of a subset that was picked to be rich in strong results.
# Biological target: human ether-à-go-go-related gene (hERG) potassium channel (human, UniProt Q12809)
# Test: primary screen, population patch clamp on CHO cells stably expressing hERG; higher = less effect of the substance
# 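Also: peak tail current of the secondary pulse compared with the same well before compound.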
# human ether-à-go-go-related gene (hERG) potassium channel, sequence (Q12809 whole entry, looked up): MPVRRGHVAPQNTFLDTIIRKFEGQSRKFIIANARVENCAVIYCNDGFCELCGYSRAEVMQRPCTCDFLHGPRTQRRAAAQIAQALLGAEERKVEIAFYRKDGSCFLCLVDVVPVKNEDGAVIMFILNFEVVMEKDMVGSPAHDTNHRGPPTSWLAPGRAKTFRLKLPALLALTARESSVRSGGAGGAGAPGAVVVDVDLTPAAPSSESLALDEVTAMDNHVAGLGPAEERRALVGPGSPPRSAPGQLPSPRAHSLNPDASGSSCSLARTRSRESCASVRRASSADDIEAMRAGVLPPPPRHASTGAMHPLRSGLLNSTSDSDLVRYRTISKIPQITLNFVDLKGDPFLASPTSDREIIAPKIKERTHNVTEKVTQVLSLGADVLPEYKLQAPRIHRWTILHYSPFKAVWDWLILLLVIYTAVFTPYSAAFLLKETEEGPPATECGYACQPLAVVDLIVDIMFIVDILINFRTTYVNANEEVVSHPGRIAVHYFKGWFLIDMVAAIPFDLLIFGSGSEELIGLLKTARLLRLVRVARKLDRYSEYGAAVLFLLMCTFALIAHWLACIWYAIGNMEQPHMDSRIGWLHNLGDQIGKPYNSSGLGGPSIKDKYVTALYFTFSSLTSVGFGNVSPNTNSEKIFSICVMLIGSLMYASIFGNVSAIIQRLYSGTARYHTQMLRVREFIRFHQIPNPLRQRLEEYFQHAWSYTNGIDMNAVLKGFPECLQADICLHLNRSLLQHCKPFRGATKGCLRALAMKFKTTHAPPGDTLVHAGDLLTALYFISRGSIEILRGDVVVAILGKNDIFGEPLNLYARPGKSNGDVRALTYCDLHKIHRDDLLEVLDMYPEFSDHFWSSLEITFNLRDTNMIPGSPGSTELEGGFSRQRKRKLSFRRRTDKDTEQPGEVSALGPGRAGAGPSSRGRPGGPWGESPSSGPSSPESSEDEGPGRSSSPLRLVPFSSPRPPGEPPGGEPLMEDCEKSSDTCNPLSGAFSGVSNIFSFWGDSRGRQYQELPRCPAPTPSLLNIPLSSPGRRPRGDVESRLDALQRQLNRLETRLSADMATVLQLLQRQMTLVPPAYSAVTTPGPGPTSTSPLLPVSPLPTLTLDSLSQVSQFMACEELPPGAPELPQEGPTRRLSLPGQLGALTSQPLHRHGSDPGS
row,SMILES,"hERG current change (%, negative = inhibition) at 10uM [%]"
1,CCOC(=O)c1nn(-c2ccc(C)cc2)c2nc(Nc3ccccc3)cc(=O)n12,21.9
2,COCCc1nn2c(=O)cc(COC(=O)c3cc(OC)c(OC)c(OC)c3)nc2s1,-22.6
3,Cn1c(-c2ccc(Cl)nc2)nc2cc(Cl)ccc21,-9.09
4,COc1ccccc1CN1C[C@@H]2C[C@@H](c3ccc(Cl)cc3)N3CCC[C@@]23C1=O,-44.1
5,CCCN(Cc1ccccc1)C(=S)Nc1ccc(C(C)=O)cc1,-12.1
6,Cc1cccc(CN2CCC(CNC(=O)Nc3ccc(F)c(Cl)c3)CC2)c1,-74.9
7,COc1ccc(S(=O)(=O)N/N=C(/C)c2ccncc2)cc1OC,-1.27
8,CCc1ccc(CN(C(=O)c2cc3ccccc3oc2=O)C2CCS(=O)(=O)C2)cc1 (stereo not shown),-56.5
9,COc1ccc(N(C)C(=O)c2cc3c(s2)-c2ccc(Cl)cc2S(=O)(=O)C3)c(OC)c1,-58.5
10,Cc1ccc(C)c2sc(NC(=O)c3nc4ccccc4s3)nc12,2.76
11,CCN(CC)CCCNC(=O)CSc1nc2c(c(C(F)(F)F)n1)CCc1ccccc1-2,-52.2
12,CCOC(=O)c1ccc(NC(=O)Cn2c(=O)oc3ccccc32)cc1,10.9
13,Cl.c1ccc(CNc2nc(NCc3ccccc3)c3ccccc3n2)cc1,2.65
14,COCCn1c(SCC(=O)Nc2ccc3c(c2)CCC3)nc2ccccc2c1=O,4.46
15,O=C(CCS(=O)(=O)Cc1ccccc1F)NCCCN1CCCCC1,8.31
16,CC(C)Cc1ccc(C(C)C(N)=NCCc2ccccc2)cc1.Cl (stereo not shown),-67.5
17,COc1cccc(CN(C(=O)c2cccc(OC)c2)C2CCS(=O)(=O)C2)c1 (stereo not shown),-7.02
18,COc1ccc(/C=N/NC(=O)c2ccc3nc[nH]c3c2)cc1OC,20.7
19,CC(=O)c1ccc(-n2nnnc2SCC(=O)Nc2cccc(NC(=O)c3ccco3)c2)cc1,6.89
20,COc1ccc(CCN(C)CC(O)COc2c(C)ccc(C)c2C)cc1OC (stereo not shown),-76
21,Cc1cc(C)c(OCCN2CC(C)OC(C)C2)c(Br)c1.O=C(O)C(=O)O (stereo not shown),-17.5
22,NNC(=O)c1sc2nc(N3CCOCC3)c3c(c2c1N)CCCC3,11

row,SMILES,"hERG current change (%, negative = inhibition) at 10uM [%]"
1,COc1ccc(CNC(=O)C2CCN(S(=O)(=O)c3ccc4c(c3)NC(=O)CO4)CC2)cc1,16.7
2,COc1ccc(-c2oc3ccccc3c(=O)c2OC(C)=O)cc1,-11.3
3,CC(C)OC(=O)CSc1nnc(COc2ccc([N+](=O)[O-])cc2)n1C,-69.9
4,COc1cc(NC(=O)c2ccccc2)c(OC)cc1NC(=O)CN1C(=O)NC2(CCCCC2)C1=O,-70.3
5,CCCC1C(=O)Nc2ccccc2N1C(=O)c1cccc(C)c1 (stereo not shown),2.13
6,CCCCN(C)S(=O)(=O)c1cc(Br)cc2c1N(C(=O)C1CC1)CC2,-51.6
7,COc1ccccc1N(CC(O)Cn1ccnc1C)S(=O)(=O)c1ccc(C)cc1.Cl (stereo not shown),-39.3
8,COCCn1c(Cc2ccccc2)nnc1SCC(=O)Nc1cc(C)on1,-5.36
9,CC(=O)c1ccc(S(=O)(=O)N2CCC(c3nc4ccccc4[nH]3)CC2)cc1,-54.3
10,CC(=O)c1cccc(NC(=O)Nc2ccc(C(=O)N3CCOCC3)cc2)c1,-0.351
11,COc1ccc(CCNCc2ccccc2N2CCCC2)cc1.O=C(O)C(=O)O,-41.8
12,O=C1NC(=O)N(c2cccc(Cl)c2)C(=O)/C1=C\c1ccc(Sc2nc3ccccc3[nH]2)o1,13.9
13,O=C(NC(Cc1ccccc1)C(=O)O)/C(=C\c1cccc([N+](=O)[O-])c1)NC(=O)c1ccco1 (stereo not shown),28.4
14,O=C(CC1C(=O)NCCN1Cc1ccc(Cl)c(F)c1)NCC1CCOCC1 (stereo not shown),9.07
15,CCN(CC(=O)Nc1ccccc1Br)Cc1nc2ccccc2c(=O)[nH]1,-22.3
16,Cc1c(N=Cc2c(O)n(Cc3ccccc3)c(=O)[nH]c2=O)c(=O)n(-c2ccccc2)n1C,-5.81
17,O=C(O)C1CCCCC1C(=O)Nc1cc(Cl)ccc1Cl (stereo not shown),10.3
18,Cc1cc(C(=O)CSc2nnc(NCc3ccccc3)s2)c(C)n1C,-9.15
19,CN(CCNC(=O)C1CCN(S(=O)(=O)c2cnc[nH]2)CC1)Cc1ccccc1,12.6
20,CCN1CCN(CC(O)COCC2COc3ccccc3O2)CC1.Cl (stereo not shown),-4.69
21,CCN1C(=O)[C@H]2[C@@H](c3ccc(C)cc3)N3C(=O)N(c4ccccc4)C(=O)[C@@]3(CC)[C@H]2C1=O,3.81
22,COc1ccc2[nH]cc(CCN3C(=O)CCC3=O)c2c1,10.7

row,SMILES,"hERG current change (%, negative = inhibition) at 10uM [%]"
1,O=C(c1cccc2ccccc12)N1CCN(c2ccccc2F)CC1,-9.72
2,COc1ccc(CN(C)C2CCN(C)CC2)cc1OC,21.8
3,Cc1ccc(CNC(=O)CN2C(=O)CSc3ccc(S(=O)(=O)N4CCC(C)CC4)cc32)cc1,-27.4
4,COc1ccc(-c2nc3ccccc3o2)cc1NC(=O)c1ccc(Br)o1,4.92
5,COc1ccc(CCNC(=O)C2CCC(=O)N2CCc2ccccc2)cc1OC (stereo not shown),12.4
6,COC(=O)c1c(-c2cccs2)csc1NC(=O)CSc1ncnc2sc(C)c(C)c12,0.474
7,COc1cc(CN2CCN(C(=O)CC(C)C)CC2)c([N+](=O)[O-])cc1OC,8.77
8,Clc1ccc(Cl)c(OCCCCN2CCCCC2)c1,-59.2
9,CCCCS(=O)CC(CS(=O)CCCC)OC(=O)c1ccccc1 (stereo not shown),-35.2
10,COc1ccc(-c2cc(C(=O)NCC3CCCO3)c3ccccc3n2)cc1 (stereo not shown),-10.7
11,CCOC(=O)C1(Cc2ccccc2)CCN(Cc2cnn(-c3ccccc3)c2)CC1,-81.4
12,COc1ccc(-c2nc(CN3CCCCC3c3nccn3C)c(C)o2)c(C)c1C (stereo not shown),-64.9
13,Cc1cccc(NC(=O)Cn2cnc3c(cnn3-c3ccc(F)cc3)c2=O)c1C,2.99
14,O=S(=O)(Cc1cc(NCc2ccccc2)nc(-c2ccncc2)n1)c1ccccc1,20.3
15,Cc1ccc(S(=O)(=O)NCc2c(-c3ccccc3)c3cc(Cl)ccc3[nH]c2=O)cc1,7.18
16,O=C(NCCc1nc2ccccc2[nH]1)/C(=C/c1ccco1)NC(=O)c1ccc(Br)o1,-63.2
17,CSc1nnc(-c2sc3cc(Cl)ccc3c2Cl)n1C,0.137
18,O=c1c2ccccc2nc(-c2ccco2)n1/N=C/c1ccco1,13.1
19,FC(F)(F)c1cccc(Cc2noc(CN3CCSCC3)n2)c1,0.814
20,C=CCn1c(SCC(=O)NC2CCCC2)nc2c([nH]c3ccccc32)c1=O,-40.8
21,C/C(=N\Nc1cccc(C(=O)O)c1)c1cc2ccccc2o1,9.54
22,O=[N+]([O-])c1ccc(N2CCCCC2)c2ncccc12,-23.7

row,SMILES,"hERG current change (%, negative = inhibition) at 10uM [%]"
1,Cc1ccccc1C(=O)Nc1nnc(-c2cccnc2)o1,18.4
2,C=C(C)c1cccc(C(C)(C)NC(=O)NC2CN3CCC2CC3)c1 (stereo not shown),1.14
3,COc1ccc(CN(C)CC2CCCN(CCc3ccc(F)cc3)C2)c(OC)c1OC (stereo not shown),-74.8
4,O=C(O)/C=C/c1ccc([N+](=O)[O-])o1,22.2
5,O=C(CSc1nnc(-c2cccnc2)n1-c1ccccc1)Nc1ccc2c(c1)OCO2,-6.74
6,CCn1c(SCc2ccccc2)nnc1C1CCCCC1,-11.2
7,CC(=O)c1ccc(NC(=O)C2CCCN(C(=O)c3ccc(Cl)cc3)C2)cc1 (stereo not shown),-29.7
8,N#Cc1ccc(Oc2ccc(/C=N/O)cn2)cc1,-73.7
9,Cc1ccc(-n2cc(-c3ccc([N+](=O)[O-])cc3)[nH]c2=S)c(C)c1,-51.3
10,CC(C)Cc1ccc(CN2CCCC(NC(=O)c3ccoc3)C2)cc1 (stereo not shown),-70.9
11,CC(C)N(CCCNC(=O)CC1Oc2ccccc2NC1=O)Cc1ccccc1 (stereo not shown),-26.3
12,CCOC(=O)c1ccc(NC(=O)c2ccc(C)c(S(=O)(=O)N3CCOCC3)c2)cc1,-33.4
13,O=C(c1ccccc1)N1CCN(c2nc3ccc([N+](=O)[O-])cc3s2)CC1,-55.4
14,CC(C)(C)C(=O)Nc1ccccc1C(=O)Nc1ccccn1,3.65
15,CC1CCN(C(=O)COc2ccc(S(=O)(=O)N3CCOCC3)cc2)CC1,-1.39
16,CC(C)C[C@@H](CO)N1CCN(Cc2ccc(Br)cc2)CCC1=O,-13.5
17,COC(=O)c1cc2oc(C)cc2n1CC(=O)N(C)c1ccccc1,5.36
18,CCOc1ccc(-c2nc(N)ncc2Oc2ccc(OC)cc2)c(O)c1,-2.1
19,CCOc1ccc(/C=C2/Sc3ccc(C(=O)N4CCOCC4)cc3N(C)C2=O)cc1OC,-18.5
